In PubChem BioAssay AID485275 (NMMLSC, 2010):
In all, about 330,000 compounds went through this assay and about 1,400 (0.42%) were called active.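 How the source made its calls: active means plate passing quality check with inhibition over a set limit, or well fluorescence over plate mean plus 4 SD; inactive means the rest.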 The list comes from a sample in which actives are over-represented; it also holds similar structures and randomly drawn compounds.

Assay: inhibitors of Candida efflux pumps in yeast, primary screen, S. cerevisiae, Nile Red, multiplex (AID 485275);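 further: Nile Red retained in pooled yeast measured as flow cytometry median fluorescence; 0% = buffer negative control and 100% = Enniatin B positive control; higher means more Nile Red kept so more efflux inhibition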
Details: S. cerevisiae Candida pump triplex, at 10 µM, active compounds read high

| Compound | inhibition |
| --- | --- |
| CC1CCCCC1NC(=O)Cn1c(=O)cnc2ccccc21 (stereo unspecified) | -0.23% (inactive) |
| Cc1ccc(NC(=O)COC(=O)C2C3CC4OC(=O)C2C4C3)cc1Cl (stereo unspecified) | 0.04% (inactive) |
| CC(C)(C)OC(=O)N1CCC(C(=O)NNC(=O)c2ccc(Cl)cc2Cl)CC1 | -0.04% (inactive) |
| COc1ccc(S(=O)(=O)N2CCOC2CNC(=O)C(=O)NCc2ccc(F)cc2)cc1 (stereo unspecified) | 5.66% (active) |
| CCOC(=O)c1c(NC(=S)Nc2ccccc2)sc2c1CCN(C)C2 | -0.02% (inactive) |
| CCCn1c2ccccc2c2cnn(CC(=O)NCCCN3CCCCC3CC)c(=O)c21 (stereo unspecified) | 0.02% (inactive) |
| Fc1cnc(N2CCOCC2)nc1NCc1ccccc1 | -0.13% (inactive) |
| COc1ccccc1CNC(=O)C1CCN(S(=O)(=O)c2ccc3c(c2)CC(C)N3C(=O)C2CC2)CC1 (stereo unspecified) | 0.09% (inactive) |
| C=CCNC(=O)c1sc(SC)cc1-c1ccc(Cl)cc1 | -0.08% (inactive) |
| CC1CCCCC1NC(=O)c1cn(C)c2ccc(S(=O)(=O)N3CCOCC3)cc2c1=O (stereo unspecified) | -0.14% (inactive) |
| O=C1CC(NNc2ccccc2)C(=O)N1c1cccc(Cl)c1 (stereo unspecified) | 0.07% (inactive) |
| O=C(COc1ccccc1F)NNC(=O)c1cc(Br)ccc1Cl | 0.03% (inactive) |
| COc1cccc(CNS(=O)(=O)c2csc(C(N)=O)c2)c1 | -0.01% (inactive) |
| CC1CCN(C(=O)CCc2nnc3ccc(NCc4ccco4)nn23)CC1 | 0.1% (inactive) |
| O=C(CCc1c[nH]c2ccccc12)NCCOc1ccccc1 | -0.08% (inactive) |
| COc1ccc(OCC(=O)NNC(=O)C2CCC2)cc1 | 0.28% (inactive) |
| CCCCN1C(=O)CCC(C(=O)O)C1c1ccc(OC)cc1 (stereo unspecified) | 0.12% (inactive) |
| O=C(/C=C/c1c(Cl)cccc1Cl)NCc1ccccc1 | 24.9% (active) |
| CCCn1nc(C(=O)NNC(=O)CCOc2ccccc2OCC)c2ccccc2c1=O | -0.08% (inactive) |
| O=C(NCc1nnc(SCC(=O)N2CCCCCC2)o1)c1ccc(F)cc1 | -0.18% (inactive) |
| CC12CCC(C(=O)N(c3cccc(Cl)c3)C1=O)C2(C)C (stereo unspecified) | 10.2% (active) |
| COCCCN1C(=O)C(=O)/C(=C(/O)c2ccc3c(c2)CC(C)O3)C1c1cccnc1 (stereo unspecified) | 0.03% (inactive) |
| Cc1noc(C)c1S(=O)(=O)N(C)C[C@H]1Oc2c(NC(=O)Nc3ccc4c(c3)OCO4)cccc2C(=O)N([C@H](C)CO)C[C@@H]1C | 0.73% (inactive) |
| CC1CCc2c(sc3c2C2=NS(=O)(=O)CCN2C=N3)C1 (stereo unspecified) | 0.15% (inactive) |
| Cc1ccc(NC(=O)CSc2nnc(COc3ccccc3C)o2)cc1 | -0.17% (inactive) |
| CCOc1ccccc1C1CC(c2cccc(NS(C)(=O)=O)c2)=NN1C(=O)c1ccccc1 (stereo unspecified) | -0.18% (inactive) |

| Compound | inhibition |
| --- | --- |
| CCNc1c(NS(=O)(=O)c2ccc(C3CCCCC3)cc2)c(=O)oc2ccccc12 | 1.37% (active) |
| CC(C)c1ccc2oc(=O)cc(CN3CCN(Cc4ccccc4)CC3)c2c1 | -0.11% (inactive) |
| CCc1ccc(/C=N/NC(=O)c2ccc(OC3CCCC3)cc2)s1 | -0.12% (inactive) |
| COc1ccc(C(=O)NC2CC(C)(C)Cc3c2cnn3-c2ccccc2)c(OC)c1 (stereo unspecified) | 1.15% (active) |
| Fc1ccccc1/C=N/n1c(-c2cccnc2)n[nH]c1=S | -0.01% (inactive) |
| CCCSc1ccc([C@H]2N[C@@](Cc3ccccc3)(C(=O)OC)[C@H]3C(=O)N(C)C(=O)[C@@H]23)cc1 | 0.02% (inactive) |
| N#Cc1ccc(CN2CCN(CC(=O)Nc3ccccc3C(=O)NC3CC3)CC2)cc1 | 0.14% (inactive) |
| COc1cc(CNc2ncn[nH]2)ccc1OCc1ccccc1C | 0.06% (inactive) |
| Cc1ccc(S(=O)(=O)N(Cc2ccc(Cl)cc2)c2ccccc2C(=O)NCc2cccnc2)cc1 | 0.08% (inactive) |
| Nc1nnc(C2CCCC2)s1 | 0.48% (inactive) |
| COc1cc(Cl)c(C)cc1NC(=O)CSc1nnc(-c2cccnc2)n1Cc1ccco1 | 0.03% (inactive) |
| CCn1c(SCC(=O)N/N=C/c2ccccc2OCC(=O)O)nnc1-c1ccc(C(C)(C)C)cc1 | 0.05% (inactive) |
| Cn1nc(C(C)(C)C)c(NC(=O)c2sccc2Cl)c1C(C)(C)C | 0.22% (inactive) |
| O=C(O)c1cc(Cl)c(Cl)cc1C(=O)Nc1cccc2ncccc12 | -0.06% (inactive) |
| N#Cc1c(-c2ccccc2)nc(SCc2ccc([N+](=O)[O-])cc2)[nH]c1=O | -0.1% (inactive) |
| Cc1nn(C)cc1N1C(=O)c2cccc3c(N)ccc(c23)C1=O | 0.48% (active) |
| CCCn1c(O)c(CN2CCCC(C)C2)c(C)c(C#N)c1=O (stereo unspecified) | -0.15% (inactive) |
| CCCCN1C(=O)/C(=C2/Sc3ccc(Cl)cc3N2CC)SC1=S | -0.02% (inactive) |
| NC(=O)C1CCN(CC(O)CSc2ccc(F)cc2)CC1 (stereo unspecified) | -0.06% (inactive) |
| CC1(C)Cc2c(cnn2-c2cccc(F)c2)C(NC(=O)c2cc[n+]([O-])cc2)C1 (stereo unspecified) | 0.12% (inactive) |
| O=C(Cc1ccc(Br)cc1)NCCN1CCOCC1 | -0.17% (inactive) |
| O=C(COC(=O)Cn1cnc2ccccc2c1=O)NCc1ccccc1Cl | 0.17% (inactive) |
| Cc1ccc(/C=C(\C#N)C(=O)Nc2cccc3ncccc23)o1 | 6.65% (active) |
| CN=C(c1ccccc1)c1c(C)cccc1C | 23.6% (active) |
| O=C(CCCN1C(=O)CSc2ncccc21)N1CCN(c2cccc(C(F)(F)F)c2)CC1 | 0.01% (inactive) |
